Measured values reported in PubChem BioAssay.
Results filed as inconclusive are left out. This is one part of the list. The source made the active and inactive calls.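 The calls were made as follows, unless noted: active = GFP response above 150% of the DMSO level; inconclusive = fewer than 70 events counted for a yeast strain; inactive = the rest.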

What was measured:
[1] = target: Regulator of G-protein signaling 16 (Homo sapiens) (UniProt O15492); experiment: small molecules altering RGS protein interactions with GNAO1 – biochemical, multiplexed beads, flow cytometry, RGS4/7/8/16/19, primary screen (AID 1504); settings: multiplexed bead flow cytometry, measured here: RGS16 interaction, at 10 µM;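 also: fluorescently labeled Galpha-o bound to GDP with aluminium fluoride binding biotinylated RGS beads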
[2] = target: Regulator of G-protein signaling 19 (Homo sapiens) (UniProt P49795); experiment: as above; settings: multiplexed bead flow cytometry, measured here: RGS19 interaction, at 10 µM
[3] = target: Regulator of G-protein signaling 7 (Homo sapiens) (UniProt P49802); experiment: as above; settings: multiplexed bead flow cytometry, measured here: RGS7 interaction, at 10 µM
[4] = target: Regulator of G-protein signaling 8 (Homo sapiens) (UniProt P57771); experiment: as above; settings: multiplexed bead flow cytometry, measured here: RGS8 interaction, at 10 µM
[5] = interference with biotin-avidin bead interaction – biochemical, flow cytometry, bead-based, counter-screen for RGS protein interaction modulators (AID 1783;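 active = inhibition above 50%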;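 also: median green fluorescence of gated singlet beads compared with DMSO control wells; 0% = DMSO wells and 100% = complete loss of bead fluorescence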); settings: streptavidin beads, fluorescein-biotin binding; at 10 µM, stronger effect = higher value
[6] = target: Guanine nucleotide-binding protein G(o) subunit alpha (Homo sapiens) (UniProt P09471); experiment: retest of RGS8-Galphao interaction hits – biochemical, multiplexed bead flow cytometry, single concentration, confirmation (AID 1836; in the data active = binding response below about 72% or above about 130%; inactive = in between;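 also: Galphao activated as GDP AlF4 complex before binding bead RGS8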); settings: bead-based flow cytometry RGS8-Galphao binding, fluorescence; at 10 µM; actives lie on both sides
[7] = target: Guanine nucleotide-binding protein G(o) subunit alpha (Homo sapiens) (UniProt P09471); experiment: retest of RGS7-Galphao interaction hits – biochemical, multiplexed bead flow cytometry, single concentration, confirmation (AID 1837; in the data active = response below about 75% or above about 130%; inactive = in between;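 also: fluorescent Galphao activated with GDP and aluminum fluoride binding bead-coupled RGS7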); settings: bead-based flow cytometry RGS7-Galphao binding; at 10 µM; actives lie on both sides
[8] = target: Regulator of G-protein signaling 16 (Homo sapiens) + Guanine nucleotide-binding protein G(o) subunit alpha (Homo sapiens) (UniProt O15492+P09471); experiment: RGS16 and Galphao interaction regulators – biochemical, single concentration, multiplexed bead flow cytometry, confirmation (AID 1838; in the data active = response below about 74% or above about 130%; inactive = in between;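 also: Galphao activated as the GDP aluminium fluoride complex binding bead-coupled RGS16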); settings: bead-based flow cytometry, at 10 µM, actives lie on both sides
[9] = target: Guanine nucleotide-binding protein G(o) subunit alpha (Homo sapiens) (UniProt P09471); experiment: RGS4 and Galphao interaction regulators – biochemical, single concentration, multiplexed bead flow cytometry, confirmation (AID 1840; in the data active = binding response below about 74% or above about 130%; inactive = in between); settings: at 10 µM, actives lie on both sides
[10] = target: Guanine nucleotide-binding protein G(o) subunit alpha (Homo sapiens) + Regulator of G-protein signaling 19 (Homo sapiens) (UniProt P09471+P49795); experiment: RGS19 interaction with Gαo, hit retest – biochemical, single point, multiplexed bead flow cytometry, confirmation (AID 1841; in the data active = response below about 50% or above about 160%; inactive = in between;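 also: 100% = no compound control and 0% = blank background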); settings: bead-based flow cytometry RGS19-Galphao binding; at 10 µM; actives lie on both sides
[11] = rapamycin-like changes in RPL19A-GFP expression – cell-based, S. cerevisiae, multiplex flow cytometry, primary screen (AID 1862; in the data active = percent of DMSO control GFP below about 86%;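 also: lower values mimic rapamycin by blocking the RPL19A rise seen in DMSO cells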); settings: S. cerevisiae RPL19A-GFP strain, flow cytometry fluorescence, 3 h; at 10 µM; stronger effect = lower value
[12] = TOR pathway GLN3 branch reporter MEP2-GFP changes – S. cerevisiae, multiplex flow cytometry, primary screen (AID 1867;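 active = GFP response, as percent of the DMSO control, above the screen-wide mean plus 3 SD, about 139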;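 also: median GFP channel fluorescence of barcode-gated MEP2-GFP cells measured by flow cytometry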); settings: S. cerevisiae MEP2-GFP strain, 3 h, at 10 µM, stronger effect = higher value, 100% means same as DMSO wells
[13] = TOR pathway RTG branch CIT2 reporter changes – S. cerevisiae, GFP fusion, multiplex flow cytometry, primary screen (AID 1870;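 active = percent response above a set limit, the screen-wide mean plus 3 SD, cut at about 130% in these data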;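 also: barcoded CIT2-GFP strain pooled with four other GFP strains with rapamycin as positive control; median GFP fluorescence per well over plate mean of DMSO wells so 100% = DMSO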); settings: S. cerevisiae CIT2-GFP expression, 3 h, at 10 µM, stronger effect = higher value
[14] = TOR pathway LAP4-GFP level changes – S. cerevisiae, multiplex flow cytometry, primary screen (AID 1873;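 active = GFP signal, as percent of the solvent control, above the screen mean plus 3 SD, about 149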); settings: S. cerevisiae LAP4-GFP expression, 3 h, at 10 µM, stronger effect = higher value
[15] = yeast AGP1-GFP level changes, GLN3 branch – cell-based, multiplex flow cytometry, S. cerevisiae, primary screen (AID 1887;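 active = GFP signal above the screen-wide mean plus 3 SD, that is over about 124.5% of the solvent control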;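 also: AGP1-GFP fusion strain of S. cerevisiae within a five-strain barcoded multiplex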); settings: 3 h, at 10 µM, stronger effect = higher value
[16] = hit retest on RPL19A-GFP reporter strain – cell-based, S. cerevisiae, flow cytometry, cherry picks, mother/daughter gates, confirmation (AID 2270;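 active = GFP response below 50% of the DMSO control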); settings: 3 h, at 10 µM, stronger effect = lower value, 100 = same GFP as DMSO wells
[17] = yeast TOR pathway reporter LAP4-GFP change – cell-based, cherry picks, flow cytometry, mother/daughter gates, confirmation (AID 2271;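 active = GFP response above 150% of the DMSO control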;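 also: ratio of sample to DMSO plate mean so 100% equals DMSO level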); settings: S. cerevisiae LAP4-GFP strain, 3 h, at 10 µM, stronger effect = higher value, 100 means same as DMSO control
[18] = TOR pathway reporter MEP2-GFP, retest of hits – S. cerevisiae, flow cytometry GFP, cherry picks, confirmation (AID 2272;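 active = GFP response above 150% of the DMSO control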;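 also: ratio of well signal to plate DMSO mean so 100% equals DMSO level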); settings: S. cerevisiae MEP2-GFP strain, 3 h, at 10 µM, stronger effect = higher value
[19] = yeast AGP1-GFP fluorescence change, single-dose – cell-based, flow cytometry, S. cerevisiae, cherry picks, confirmation (AID 2273);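 also: median GFP channel fluorescence over the whole cell population gate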; settings: S. cerevisiae AGP1-GFP strain, 3 h, at 10 µM
[20] = TOR pathway CIT2 reporter hit retest – S. cerevisiae, GFP fusion, cherry picks, mother/daughter gates, confirmation (AID 2274); settings: S. cerevisiae CIT2-GFP strain, flow cytometry, 3 h, at 10 µM, stronger effect = higher value
[21] = reduced mouse 2C T cell binding to pMHC/ICAM-1 vesicles – MLPCN validation set, flow cytometry, LFA-1/ICAM-1 modulator project, pilot screen (AID 2523;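 active = response below a set limit, under 55% cells CD8-positive and vesicle-bound, and CD8 cells' 90th-percentile brightness under 279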;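 as to vesicle binding response: mean PE anti-B7-1 fluorescence of CD8+ cells relative to row control; 100% = QL9-loaded vesicles with DMSO vehicle in the same plate row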); settings: 2C mouse CD8+ T cells, at 7 µM, stronger effect = lower value; double positive events: measured here: CD8+/vesicle+ event percentage
[22] = target: Integrin beta-1 (Homo sapiens) + Integrin alpha-4 (Homo sapiens) (UniProt P13612+P05556); experiment: alpha4beta1 integrin LIBS antibody binding reduction – U937 cells, HUTS-21 mAb, flow cytometry, validation set, VLA-4 allosteric modulator project, pilot screen (AID 2674;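 active = inhibition above 50%, about 3 SD of the validation set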;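 also: antibody binding induced by the VLA-4 ligand LDV present at three times its Kd; 0% = LDV ligand with antibody and no compound and 100% = antibody without LDV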); settings: HUTS-21 LIBS mAb binding, at 6.7 µM, stronger effect = higher value, binding induced by LDV ligand
[23] = calorie-restriction mimetic ROS inhibitors, yeast – validation compound set, pilot screen (AID 2706;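 active = superoxide response below 65% of plate, a cut near 3 SD across the whole screen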;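 also: yeast exposed to compound for one week at 30 degrees C before staining; 100% = mean of all compound wells on the same plate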); settings: S. cerevisiae aging, superoxide DHE fluorescence; at 10 µM; stronger effect = lower value
[24] = target: Beta-adrenergic receptor kinase 1 (Homo sapiens) (UniProt P25098); experiment: GRK2 binders displacing RNA aptamer, biochemical, validation, human GRK2, bead flow cytometry (AID 488806;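 active = aptamer binding inhibition above 30%, about 3 SD of noise from non-fluorescent compounds; inactive = inhibition at or below 30%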); settings: bead-bound GRK2, FAM-aptamer displacement, at 10 µM, stronger effect = higher value
[25] = target: Beta-2 adrenergic receptor (Homo sapiens) (UniProt P07550); experiment: agonist-induced loss of surface beta2AR – cell-based, FAP fluorogen, flow cytometry, validation set, pilot screen (AID 504459;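 active = percent response above 42, roughly 3 SD of non-fluorescent test compounds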;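 also: agonist-driven loss of surface beta2AR via internalization measured by FAP dye flow cytometry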); settings: Am2.2-beta2AR cells, at 10 µM, stronger effect = higher value
[26] = target: AP-2 complex subunit beta (Homo sapiens) (UniProt P63010); experiment: beta-arrestin/AP2 interaction blockers – biochemical, validation set, GST-AP2 beads, flow cytometry, pilot screen (AID 504541;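 active = inhibition above 54%, about 3 SD of non-fluorescent compounds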;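 also: AP2 carries R879A mutation and is captured from E. coli lysate; bead-bound FITC arrestin peptide fluorescence measuring arrestin peptide binding to AP2; 0% = DMSO wells and 100% = excess unlabeled arrestin peptide control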); settings: FITC arrestin peptide, at 10 µM, stronger effect = higher value, AP2 beta2 appendage fragment, R879A mutant
[27] = cytosolic pH regulators acting via V-ATPase – S. cerevisiae, pHLuorin, HTS validation (AID 504600; in the data active = response above about 15%;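 also: plate controls were DMSO for no effect and reference compound for full effect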); settings: V-ATPase proton transport, at 10 µM, stronger effect = higher value
[28] = system: anti-desmoglein-3 scFv antibody binding to human DSG3; experiment: blockers of pathogenic pemphigus antibody–desmoglein-3 binding – biochemical, validation compound set, bead-based, flow cytometry, pilot screen (AID 588368;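 active = binding below the plate cutoff, the plate median minus 3 SD, with a reading above zero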;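 also: signal is the median channel fluorescence of bead-bound GFP antibody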); settings: Protein G beads, DSG3-Fc, scFv-GFP binding, at 10 µM, stronger effect = lower value
[29] = Nile Red efflux blockade in pump-expressing yeast – validation compound set, multiplex, phenotypic, pilot screen (AID 588506;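 active = efflux inhibition above 0.42, the validation set average plus 4 SD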;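 also: Nile Red retained in cells so higher fluorescence means more efflux inhibition; 0 = negative control wells and 1 = enniatin B 25 µM full block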); settings: S. cerevisiae pump-expressing triplex, Nile Red efflux flow cytometry; at 10 µM; stronger effect = higher value; the pumps come from Candida albicans
[30] = target: ATP-binding cassette sub-family B member 6 (Homo sapiens) (UniProt Q9NP58); experiment: blockers of ABCB6-driven porphyrin uptake – K562-ABCB6 cells, flow cytometry, validation set, pilot screen (AID 588550;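 active = inhibition above the screen-wide mean plus 3 SD, about 51%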;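 also: 0% = DMSO wells and 100% = benzethonium chloride 70 µM positive control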); settings: K562-ABCB6 porphyrin accumulation, 1 h, at 10 µM, stronger effect = higher value
[31] = AML differentiation inducers, ER-HoxA9 marrow cells – cell-based, GFP/MAC1 double positive, flow cytometry, validation set, primary screen (AID 588685;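 active = differentiation response of at least 50%, scaled between solvent and reference control, from cells with both markers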;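 also: compound exposure lasts four days before antibody staining and flow analysis; 0% = DMSO wells and 100% = 5 µM fulvestrant positive control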); settings: stronger effect = higher value, normalized: vehicle 0, fulvestrant 100
[32] = measured here: daughter cell gate
[33] = measured here: mother cell gate

Sequence of Guanine nucleotide-binding protein G(o) subunit alpha (Homo sapiens) (P09471 whole entry, looked up): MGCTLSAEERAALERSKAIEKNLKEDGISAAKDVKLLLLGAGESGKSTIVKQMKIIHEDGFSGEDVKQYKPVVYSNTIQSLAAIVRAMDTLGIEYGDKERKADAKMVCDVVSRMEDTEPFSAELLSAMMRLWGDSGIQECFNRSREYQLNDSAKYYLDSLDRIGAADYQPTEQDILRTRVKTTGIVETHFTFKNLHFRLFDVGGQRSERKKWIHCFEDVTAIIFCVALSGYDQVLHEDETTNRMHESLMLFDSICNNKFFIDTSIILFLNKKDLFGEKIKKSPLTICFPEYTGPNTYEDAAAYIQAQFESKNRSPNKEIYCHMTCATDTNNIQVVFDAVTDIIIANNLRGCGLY
Sequence of Regulator of G-protein signaling 16 (Homo sapiens) + Guanine nucleotide-binding protein G(o) subunit alpha (Homo sapiens) (O15492 whole entry, looked up): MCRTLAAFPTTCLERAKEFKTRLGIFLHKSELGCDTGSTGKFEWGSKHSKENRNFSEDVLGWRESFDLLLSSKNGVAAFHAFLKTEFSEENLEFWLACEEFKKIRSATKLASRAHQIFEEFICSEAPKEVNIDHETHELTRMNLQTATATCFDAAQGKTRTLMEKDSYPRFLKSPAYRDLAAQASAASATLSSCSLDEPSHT
Sequence of Regulator of G-protein signaling 16 (Homo sapiens) + Guanine nucleotide-binding protein G(o) subunit alpha (Homo sapiens) (P09471 whole entry, looked up): as the sequence (P09471 whole entry, looked up) above
Sequence of Beta-2 adrenergic receptor (Homo sapiens) (P07550 whole entry, looked up): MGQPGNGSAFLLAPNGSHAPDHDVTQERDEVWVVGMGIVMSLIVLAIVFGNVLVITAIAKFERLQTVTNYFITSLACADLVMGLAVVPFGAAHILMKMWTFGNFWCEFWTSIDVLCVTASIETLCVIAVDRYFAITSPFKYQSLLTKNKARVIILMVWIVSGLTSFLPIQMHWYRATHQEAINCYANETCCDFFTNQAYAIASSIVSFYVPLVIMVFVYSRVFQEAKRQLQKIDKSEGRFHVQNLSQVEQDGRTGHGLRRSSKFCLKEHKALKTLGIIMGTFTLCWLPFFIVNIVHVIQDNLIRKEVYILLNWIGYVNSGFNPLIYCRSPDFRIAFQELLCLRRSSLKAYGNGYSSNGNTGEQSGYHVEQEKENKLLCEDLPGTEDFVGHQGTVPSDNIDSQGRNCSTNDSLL
Sequence of AP-2 complex subunit beta (Homo sapiens) (P63010 whole entry, looked up, the tested form may be a part, one chain of several): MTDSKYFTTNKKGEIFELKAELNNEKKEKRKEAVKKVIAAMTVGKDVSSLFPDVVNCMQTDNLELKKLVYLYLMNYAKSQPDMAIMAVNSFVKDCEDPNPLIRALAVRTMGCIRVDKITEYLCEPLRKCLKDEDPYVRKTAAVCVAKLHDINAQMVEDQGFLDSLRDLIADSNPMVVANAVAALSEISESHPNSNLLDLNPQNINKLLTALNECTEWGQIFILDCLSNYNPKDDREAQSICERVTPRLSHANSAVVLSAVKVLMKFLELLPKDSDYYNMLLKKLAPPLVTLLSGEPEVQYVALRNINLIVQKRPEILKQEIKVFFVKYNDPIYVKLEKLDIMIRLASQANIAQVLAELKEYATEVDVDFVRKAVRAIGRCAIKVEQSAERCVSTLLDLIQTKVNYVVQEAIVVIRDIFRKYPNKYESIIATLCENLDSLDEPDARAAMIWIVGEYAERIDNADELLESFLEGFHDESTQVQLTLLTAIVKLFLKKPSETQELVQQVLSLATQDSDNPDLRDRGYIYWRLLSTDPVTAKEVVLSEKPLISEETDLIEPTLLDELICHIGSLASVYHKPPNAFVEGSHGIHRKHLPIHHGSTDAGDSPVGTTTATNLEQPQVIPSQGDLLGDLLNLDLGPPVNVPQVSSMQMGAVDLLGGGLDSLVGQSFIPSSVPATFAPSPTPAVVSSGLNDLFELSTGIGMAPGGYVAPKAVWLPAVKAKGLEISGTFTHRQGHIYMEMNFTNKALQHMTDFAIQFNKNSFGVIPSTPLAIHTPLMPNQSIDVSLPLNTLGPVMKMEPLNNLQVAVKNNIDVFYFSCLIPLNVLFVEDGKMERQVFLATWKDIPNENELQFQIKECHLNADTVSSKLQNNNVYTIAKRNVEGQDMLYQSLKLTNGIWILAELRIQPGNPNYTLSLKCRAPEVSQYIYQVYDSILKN
Sequence of Integrin beta-1 (Homo sapiens) + Integrin alpha-4 (Homo sapiens) (P05556 whole entry, looked up): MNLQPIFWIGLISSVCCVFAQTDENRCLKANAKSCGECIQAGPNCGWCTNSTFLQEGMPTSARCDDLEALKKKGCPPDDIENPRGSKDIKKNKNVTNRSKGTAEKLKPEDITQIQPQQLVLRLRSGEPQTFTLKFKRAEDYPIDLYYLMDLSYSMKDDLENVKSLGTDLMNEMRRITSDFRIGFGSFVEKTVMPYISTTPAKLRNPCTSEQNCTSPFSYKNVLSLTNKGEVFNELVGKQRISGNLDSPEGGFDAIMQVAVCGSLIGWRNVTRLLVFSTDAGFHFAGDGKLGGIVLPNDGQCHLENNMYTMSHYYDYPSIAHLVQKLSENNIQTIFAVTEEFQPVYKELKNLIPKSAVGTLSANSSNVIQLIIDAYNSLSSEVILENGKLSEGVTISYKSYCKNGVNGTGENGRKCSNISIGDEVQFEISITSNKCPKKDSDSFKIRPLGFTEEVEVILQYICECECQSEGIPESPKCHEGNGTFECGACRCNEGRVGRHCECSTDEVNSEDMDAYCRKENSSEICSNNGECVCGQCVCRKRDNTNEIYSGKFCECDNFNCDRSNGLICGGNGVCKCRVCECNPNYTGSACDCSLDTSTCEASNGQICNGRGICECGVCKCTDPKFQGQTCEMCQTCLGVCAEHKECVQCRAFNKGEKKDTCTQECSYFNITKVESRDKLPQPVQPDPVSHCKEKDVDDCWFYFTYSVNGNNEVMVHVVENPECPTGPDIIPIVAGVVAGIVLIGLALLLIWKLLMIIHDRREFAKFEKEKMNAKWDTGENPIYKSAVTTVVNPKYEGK
Sequence of Integrin beta-1 (Homo sapiens) + Integrin alpha-4 (Homo sapiens) (P13612 whole entry, looked up): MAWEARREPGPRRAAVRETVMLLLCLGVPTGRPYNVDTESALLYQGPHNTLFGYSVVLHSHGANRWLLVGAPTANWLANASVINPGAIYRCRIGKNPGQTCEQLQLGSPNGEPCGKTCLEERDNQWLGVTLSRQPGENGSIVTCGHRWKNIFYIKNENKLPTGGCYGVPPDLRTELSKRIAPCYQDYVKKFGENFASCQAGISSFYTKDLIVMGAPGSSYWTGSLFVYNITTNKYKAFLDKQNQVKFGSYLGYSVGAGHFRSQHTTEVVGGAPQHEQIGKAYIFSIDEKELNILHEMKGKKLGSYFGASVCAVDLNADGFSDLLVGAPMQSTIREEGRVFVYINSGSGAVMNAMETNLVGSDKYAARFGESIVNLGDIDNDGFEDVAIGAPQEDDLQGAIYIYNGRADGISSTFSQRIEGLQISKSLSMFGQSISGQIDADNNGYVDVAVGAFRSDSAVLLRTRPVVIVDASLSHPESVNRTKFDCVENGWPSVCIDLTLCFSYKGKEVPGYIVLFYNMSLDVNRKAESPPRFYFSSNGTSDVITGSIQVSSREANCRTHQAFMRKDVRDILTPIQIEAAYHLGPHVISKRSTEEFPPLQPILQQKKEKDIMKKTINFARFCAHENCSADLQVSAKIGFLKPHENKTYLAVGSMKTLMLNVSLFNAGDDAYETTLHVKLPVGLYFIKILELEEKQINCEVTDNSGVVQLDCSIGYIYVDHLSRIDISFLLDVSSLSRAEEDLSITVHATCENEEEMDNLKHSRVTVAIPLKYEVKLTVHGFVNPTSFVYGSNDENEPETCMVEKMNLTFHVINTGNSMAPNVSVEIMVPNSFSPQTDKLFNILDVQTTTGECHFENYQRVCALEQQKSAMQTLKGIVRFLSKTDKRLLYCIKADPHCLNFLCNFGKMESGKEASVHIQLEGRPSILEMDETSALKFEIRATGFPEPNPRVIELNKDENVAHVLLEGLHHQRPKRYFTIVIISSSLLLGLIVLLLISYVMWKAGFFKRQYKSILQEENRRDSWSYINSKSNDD
Sequence of ATP-binding cassette sub-family B member 6 (Homo sapiens) (Q9NP58 whole entry, looked up): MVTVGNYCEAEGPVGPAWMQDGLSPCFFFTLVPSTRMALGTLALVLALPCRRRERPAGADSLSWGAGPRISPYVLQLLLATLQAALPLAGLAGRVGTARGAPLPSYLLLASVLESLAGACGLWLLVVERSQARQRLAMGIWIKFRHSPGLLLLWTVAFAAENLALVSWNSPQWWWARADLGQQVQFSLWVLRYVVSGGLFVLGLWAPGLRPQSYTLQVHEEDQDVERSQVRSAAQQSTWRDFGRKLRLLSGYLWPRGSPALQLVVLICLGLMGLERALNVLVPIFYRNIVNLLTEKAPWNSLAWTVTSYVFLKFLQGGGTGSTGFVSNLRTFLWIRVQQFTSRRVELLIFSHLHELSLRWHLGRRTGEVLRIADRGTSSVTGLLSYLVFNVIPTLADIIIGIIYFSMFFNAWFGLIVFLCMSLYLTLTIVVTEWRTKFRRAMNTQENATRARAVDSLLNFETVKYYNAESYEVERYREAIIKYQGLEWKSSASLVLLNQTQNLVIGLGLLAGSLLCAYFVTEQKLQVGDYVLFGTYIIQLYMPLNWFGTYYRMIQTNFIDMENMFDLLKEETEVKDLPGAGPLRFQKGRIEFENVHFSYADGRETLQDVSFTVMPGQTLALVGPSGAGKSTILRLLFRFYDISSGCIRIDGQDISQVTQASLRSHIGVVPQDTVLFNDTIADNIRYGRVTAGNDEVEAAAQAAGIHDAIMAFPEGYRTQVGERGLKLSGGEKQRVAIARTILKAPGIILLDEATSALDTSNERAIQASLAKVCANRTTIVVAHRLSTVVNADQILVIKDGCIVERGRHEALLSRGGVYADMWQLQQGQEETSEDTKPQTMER

Cc1cccc(S(=O)(=O)CC(=O)Nc2nc(-c3ccccc3)cs2)c1
130%: RGS7–Galpha-o binding response [3]
101%: RGS19–Galpha-o binding response [2]
118%: RGS8–Galpha-o binding response [4]
inactive: inhibition [5] 1.7% | binding response (% of control) [6] 101% | response (percent of control binding) [7] 106% | response (% of control binding) [8] 98.5% | binding response (% of control) [9] 103% | response (percent of control binding) [10] 105%
239%: RGS16–Galpha-o binding response [1]

CC(=O)[C@@]1(O)CC[C@H]2[C@@H]3C[C@H](C)C4=CC(=O)CC[C@]4(C)[C@H]3CC[C@@]21C
101%: GFP response, % of DMSO [20, 32]
95.1%: GFP response vs DMSO [16, 33]
92.8%: GFP response relative to DMSO ([17]; measured here: daughter cell gate response)
92.9%: GFP response relative to DMSO ([17]; measured here: mother cell gate response)
72%: double positive events [21]
inactive: percent of DMSO control GFP [11] 90.2% | GFP response vs DMSO [12] 114% | percent response of DMSO control [13] 96.6% | GFP response vs DMSO [14] 78.1% | GFP response, % of DMSO [15] 96.6% | GFP response vs DMSO [16] 94.8% | GFP response relative to DMSO [17] 94.1% | GFP response vs DMSO [18] 92% | GFP response, % of DMSO [19] 93.3% | GFP response, % of DMSO [20] 98.3% | vesicle binding response [21] 363% | inhibition [22] 11.3% | superoxide response (% of plate) [23] 97% | aptamer binding inhibition [24] 4% | response [25] 4.79% | inhibition [26] -6.18% | response [27] 1.54% | binding (% of control) [28] 102% | efflux inhibition (fraction of control) [29] -0.46 | inhibition [30] 13% | differentiation response [31] -9.01%
96.1%: GFP response vs DMSO [16, 32] | GFP response, % of DMSO [20, 33]
